Assay [1] can be described thus: qHTS to identify inhibitors of the type 1 interferon - major histocompatibility complex class I in skeletal muscle: primary screen against the NCATS Mechanism Interrogation Plate v5.0 (MIPE) Libary (AID 1347411).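 Note: plate controls were vehicle for no effect and reference inhibitor for full effect; nearly all actives have a fitted effect of over 65% in size.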 The gist of the method: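 HLA-B HiBit myoblasts, dexamethasone-free medium + 4 ng/ml IFN-b, 24 h compound, 11-pt 1:3 from 46 uM final. Readout: Nano-Glo HiBiT lytic luminescence after 10 min lysis, RT.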
In general terms: Quantitative high-throughput screening tests each substance at several concentrations.

Assay [2] addresses Protein phosphatase 1D (Homo sapiens) (UniProt O15297). The assay is described as follows: RapidFire Mass Spectrometry qHTS Assay for Modulators of WT P53-Induced Phosphatase 1 (WIP1) (AID 1347424).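 Note: amount of dephosphorylated VEPPL-S-QETFS peptide product formed by WIP1; series mostly up to about 63 µM; plate controls were DMSO wells for no effect and GSK830371 inhibitor control at 10 µM for full effect.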 Put shortly:
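RapidFire mass spectrometry measured dephosphorylated peptide after 5 min room-temperature reaction of 2 uM VEPPL-pS-QETFS with 10 nM WIP1 (50 mM Tris-HCl pH 7.5, 30 mM MgCl2, 0.1 mM EGTA, BSA), following 1 hr compound preincubation; 1 uM isotope-labelled product standard.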

Assay [3] in a line: Validation qHTS assay for inhibitors of Activation Induced Cytidine Deaminase (AID): UDG Counterscreen signal (AID 1347427). Note: 0% is about no effect. Put shortly:
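Fluorescence at 560 nm excitation, 665 nm emission reports UDG signal after 250 mM NaOH (2x) addition and 30 min. Enzymes (AID 1 uM, UDG 2 U/mL, at 4/3x) preincubated 10 min with compound, then 4 h with 4x 250 nM DJC20/DJC23 substrate at room temperature.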

Assay [4] addresses Single-stranded DNA cytosine deaminase (Homo sapiens) (UniProt Q9GZX7). In words: Validation qHTS assay for inhibitors of Activation Induced Cytidine Deaminase (AID): AID signal (AID 1347429). Note: % is set by controls: 0 for no effect and ±100 for the full control effect. The gist of the method:
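AID+UDG coupled FRET deamination; cpds up to 114 uM final; DJC20/DJC23 substrate, 4 hr RT; NaOH stop, 30 min RT; read Ex 540/Em 590.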

A short description of assay [5]: Primary qHTS for inhibitors of La Crosse Virus (LACV) - induced cell death in SH-SY5Y cells (AID 1508616).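 Note: top concentration of the series differs between compounds; 0% = infected DMSO wells and 100% = uninfected DMSO wells; higher means more rescue of cells from virus-induced death.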 Put shortly:
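Cytopathicity rescue screen: compounds pinned onto SH-SY5Y cells, which are then infected with LACV (MOI 0.01) and held 6 days at 37C. Percent activity is scaled between infected DMSO control and uninfected DMSO control.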

Assay [6] concerns the target Calcium and integrin-binding protein 1 (Homo sapiens) (UniProt Q99828). In words: Validation qHTS for Identification of Calcium Integrin Binding protein 1 (CIB1) Competitor (AID 1508618). Note: % is set by controls: 0 for no effect and ±100 for the full control effect. Put shortly: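 Displacement of FITC-alphaIIb peptide (100 nM) from CIB1-GST (1 uM) is monitored by polarization in quantitative HTS format; buffer carries 5 mM CaCl2 and 125 mM NaCl at pH 7.4, incubations are at room temperature.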

Assay [7] is described as follows: Primary qHTS for small molecule stabilizers of the endoplasmic reticulum resident proteome: Secreted ER Calcium Modulated Protein (SERCaMP) assay (AID 1508630). Note: % is set by controls: 0 for no effect and ±100 for the full control effect. The gist of the method:
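The SH-SY5Y reporter protocol was run at 3 concentrations up to 38.3 uM (primary) or 11 concentrations (follow-up): 16 h compound, 100 nM thapsigargin for 4 h, then extracellular luciferase luminescence.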

Assay [8] in a line: A High-Content qHTS Against Drug Library for the Identification of Small Molecules that Inhibit DYT1 Early Onset Primary Dystonia-Associated Cell Pathology (AID 1645839; calls by dose curve; note: potency is the fitted concentration of half-maximal effect). Put shortly:
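High-content imaging quantified EGFP-TorsinA mislocalization in HEK293-derived cells inducibly expressing DYT1 mutant torsinA, after 48 h exposure to compound given together with tetracycline induction. Cell count served as a toxicity channel alongside %pathology.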

Assay [9] addresses Papain (Carica papaya) (UniProt P00784). The assay is described as follows: Primary qHTS assay for inhibitors of the protease papain (AID 1645873).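 Note: papain turnover of Z-FR-AMC read as the AMC fluorescence gain over 10 min.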 Note: potency is the fitted concentration of half-maximal effect.
Assay [10] is described as follows: Primary qHTS for inhibitors of nuclear receptor binding SET domain protein 2 (NSD2) in an isogenic RCH-ACV NSD2 p.E1099K mutant (9B) (AID 1645876). Note: nearly all actives have a fitted effect of over 70% in size. Note: potency is the fitted concentration of half-maximal effect.
The target of assay [11] is Cytochrome P450 2D6 (Homo sapiens) (UniProt P10635). In words: Cytochrome P450 family 2 subfamily D member 6 (CYP2D6) small molecule antagonists: luciferase biochemical (cell-free) qHTS assay (AID 1645840; active = well fitted curve in the direction sought with a large enough effect in the repeat runs; an effect the other way counts as inactive or inconclusive; note: nearly all actives have a fitted effect of over 55% in size; note: potency is the fitted concentration of half-maximal effect). Put shortly: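 P450-Glo CYP2D6 system: proluciferin substrate converted by enzyme to luciferin, read by luminescence proportional to activity. Enzyme-substrate mix with compound 10 min at room temperature, then NADPH regeneration 1 h before detection reagent.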

The target in assay [12] is Cytochrome P450 2C9 (Homo sapiens) (UniProt P11712). In words: Cytochrome P450 family 2 subfamily C member 9 (CYP2C9) small molecule antagonists: luciferase biochemical (cell-free) qHTS assay (AID 1645842; active = well fitted curve in the direction sought with a large enough effect in the repeat runs; an effect the other way counts as inactive or inconclusive; note: nearly all actives have a fitted effect of over 55% in size; note: potency is the fitted concentration of half-maximal effect). The gist of the method: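 P450-Glo CYP2C9 system: proluciferin substrate with enzyme in mix containing 0.4% BSA, 10 min at room temperature, then NADPH regeneration solution added and incubated 1 h at 37C. Detection reagent stopped reaction; luminescence read after 20 min as RLU.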

For assay [13], the target named is Protein phosphatase 1D (Homo sapiens) (UniProt O15297). In words: Rhodamine-PBP qHTS Assay for Modulators of WT P53-Induced Phosphatase 1 (WIP1) (AID 1347425). Note: % of control where 0% means no effect. Put shortly: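 5 nM WIP1 + 10 uM Rh-PBP, 50 mM Tris pH 7.5, 30 mM MgCl2, 1 mM TCEP, 0.1 mM EGTA, BSA; cpds pinned, 1 hr RT; + 10 uM phosphopeptide; fluorescence 1-min reads x 11 min; delta = f1 - f0.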

Assay [14] addresses Calcium and integrin-binding protein 1 (Homo sapiens) (UniProt Q99828). In words: Primary qHTS for Identification of Calcium Integrin Binding Protein 1 (CIB1) Competitor (AID 1508620).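 Note: GST tagged CIB1 binding a fluorescein labelled alphaIIb integrin peptide tracer; top concentration of the series differs between compounds; % is set by controls: 0 for no effect and ±100 for the full control effect.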 Put shortly:
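CIB1-GST (1 uM final) and compound incubated 15 min at room temperature before adding FITC-alphaIIb peptide tracer (100 nM final). Competition for binding read by fluorescence polarization (ex 480, em 540) after another 15 min at room temperature.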

Assay [15] in a line: Counterscreen qHTS for small molecule stabilizers of the endoplasmic reticulum resident proteome: GLuc-NoTag assay (AID 1508627).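 Note: SH-SY5Y cells given compound then 100 nM thapsigargin to empty ER calcium; series mostly up to about 76 µM; 0% = thapsigargin alone and -100% = DMSO vehicle control.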 The gist of the method: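 Counterscreen line: SH-SY5Y-GLuc-NoTag cells, treated with compound 19 hr before a 4 hr, 100 nM thapsigargin calcium depletion. Secreted Gaussia luciferase in the medium was measured by luminescence after coelenterazine was added (0.07x final), with cells unlysed.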

Assay [16] is described as follows: Cell Viability qHTS for small molecule stabilizers of the endoplasmic reticulum resident proteome (AID 1508629). The following applies: cell viability counter-screen, 100 nM thapsigargin for final 4 h.
Assay [17] is described as follows: Confirmatory qHTS for small molecule stabilizers of the endoplasmic reticulum resident proteome: Secreted ER Calcium Modulated Protein (SERCaMP) assay (AID 1508628). Note: series mostly up to about 76 µM; % is set by controls: 0 for no effect and ±100 for the full control effect; nearly all actives have a fitted effect of over 40% in size. The gist of the method:
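GLuc-SERCaMP-expressing SH-SY5Y cells, pretreated 16 h with compound, are challenged with thapsigargin to empty ER calcium stores; after 4 h, coelenterazine is added directly to the medium and luminescence is imaged.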

Where “and” joins values, the source holds several entries; their conditions need not be identical. Equal entries are not always repeated. Inconclusive results are not listed. More than one record can exist for a structure, and the calls need not agree. Calls of active or inactive are those of the source. Unless noted, calls come from the whole dose curve; as a rule, active = well fitted curve in the direction sought with a large enough effect; inconclusive = small, poorly fitted or top-dose-only effect, or another doubt; inactive = no such curve, though single readings can be large; an effect the other way counts as inactive or inconclusive.

Calcium and integrin-binding protein 1 (Homo sapiens), sequence (Q99828 whole entry, looked up): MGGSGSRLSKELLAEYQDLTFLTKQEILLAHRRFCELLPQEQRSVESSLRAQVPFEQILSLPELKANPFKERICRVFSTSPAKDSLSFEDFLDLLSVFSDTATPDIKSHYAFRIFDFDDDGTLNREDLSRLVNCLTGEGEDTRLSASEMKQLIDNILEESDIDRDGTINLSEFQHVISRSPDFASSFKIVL
Cytochrome P450 2D6 (Homo sapiens), sequence (P10635 whole entry, looked up): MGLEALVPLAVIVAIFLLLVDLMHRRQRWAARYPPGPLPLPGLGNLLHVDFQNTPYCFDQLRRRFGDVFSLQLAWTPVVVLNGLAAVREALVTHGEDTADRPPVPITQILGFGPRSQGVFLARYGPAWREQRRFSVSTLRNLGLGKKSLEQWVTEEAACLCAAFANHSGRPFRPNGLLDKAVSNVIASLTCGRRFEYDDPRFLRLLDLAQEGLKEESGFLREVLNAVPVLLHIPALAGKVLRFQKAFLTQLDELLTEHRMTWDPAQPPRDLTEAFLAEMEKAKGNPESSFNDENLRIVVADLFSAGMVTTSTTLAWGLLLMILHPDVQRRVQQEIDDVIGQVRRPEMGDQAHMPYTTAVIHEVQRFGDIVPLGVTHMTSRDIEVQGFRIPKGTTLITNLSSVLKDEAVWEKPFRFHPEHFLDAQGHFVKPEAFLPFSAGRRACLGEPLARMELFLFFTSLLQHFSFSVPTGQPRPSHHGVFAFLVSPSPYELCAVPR
Single-stranded DNA cytosine deaminase (Homo sapiens), sequence (Q9GZX7 whole entry, looked up): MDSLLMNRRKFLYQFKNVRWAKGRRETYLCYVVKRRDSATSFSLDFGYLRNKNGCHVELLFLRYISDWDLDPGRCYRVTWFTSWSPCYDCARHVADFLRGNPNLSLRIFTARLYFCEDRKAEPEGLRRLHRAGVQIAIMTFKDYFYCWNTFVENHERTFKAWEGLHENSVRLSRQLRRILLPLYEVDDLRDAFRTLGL
Cytochrome P450 2C9 (Homo sapiens), sequence (P11712 whole entry, looked up): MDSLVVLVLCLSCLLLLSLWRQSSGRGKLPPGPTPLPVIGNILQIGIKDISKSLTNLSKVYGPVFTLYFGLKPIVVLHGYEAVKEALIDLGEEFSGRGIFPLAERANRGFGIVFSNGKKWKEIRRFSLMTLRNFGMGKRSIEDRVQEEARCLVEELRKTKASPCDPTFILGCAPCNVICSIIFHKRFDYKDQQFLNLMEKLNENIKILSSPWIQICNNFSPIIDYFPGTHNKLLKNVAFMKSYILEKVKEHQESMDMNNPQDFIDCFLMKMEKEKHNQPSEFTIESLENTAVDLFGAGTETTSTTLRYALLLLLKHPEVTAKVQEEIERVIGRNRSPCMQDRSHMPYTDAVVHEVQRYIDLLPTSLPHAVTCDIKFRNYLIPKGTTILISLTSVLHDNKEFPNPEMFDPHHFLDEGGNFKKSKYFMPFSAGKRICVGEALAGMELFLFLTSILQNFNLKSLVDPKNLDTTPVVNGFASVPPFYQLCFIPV
Protein phosphatase 1D (Homo sapiens), sequence (O15297 whole entry, looked up): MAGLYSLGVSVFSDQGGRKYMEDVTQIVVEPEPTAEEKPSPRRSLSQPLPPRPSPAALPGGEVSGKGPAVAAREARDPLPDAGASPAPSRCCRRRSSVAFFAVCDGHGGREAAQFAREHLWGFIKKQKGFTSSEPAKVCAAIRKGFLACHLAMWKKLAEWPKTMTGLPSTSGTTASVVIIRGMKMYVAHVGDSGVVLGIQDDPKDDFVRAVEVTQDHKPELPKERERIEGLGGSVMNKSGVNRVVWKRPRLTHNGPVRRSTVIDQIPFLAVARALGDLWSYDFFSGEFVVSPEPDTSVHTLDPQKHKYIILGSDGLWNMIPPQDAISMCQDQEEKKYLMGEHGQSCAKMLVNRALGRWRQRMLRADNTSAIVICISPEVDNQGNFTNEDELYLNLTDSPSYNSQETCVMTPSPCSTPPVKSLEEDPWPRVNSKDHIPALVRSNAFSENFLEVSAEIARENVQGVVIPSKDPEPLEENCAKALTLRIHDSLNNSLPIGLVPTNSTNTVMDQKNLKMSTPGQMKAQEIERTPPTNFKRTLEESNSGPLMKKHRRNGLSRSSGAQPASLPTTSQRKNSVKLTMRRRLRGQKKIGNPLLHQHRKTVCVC
Papain (Carica papaya), sequence (P00784 whole entry, looked up, the tested form may be a part): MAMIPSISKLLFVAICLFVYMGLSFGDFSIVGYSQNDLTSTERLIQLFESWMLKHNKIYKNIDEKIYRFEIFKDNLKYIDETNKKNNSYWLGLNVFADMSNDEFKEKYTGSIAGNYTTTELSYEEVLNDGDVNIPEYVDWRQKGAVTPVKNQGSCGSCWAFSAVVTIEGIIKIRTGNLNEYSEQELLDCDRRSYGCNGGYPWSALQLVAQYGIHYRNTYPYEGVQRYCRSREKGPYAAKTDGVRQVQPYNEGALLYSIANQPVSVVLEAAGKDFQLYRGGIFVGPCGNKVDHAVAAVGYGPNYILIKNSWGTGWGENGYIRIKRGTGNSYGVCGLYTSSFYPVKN

`CCCCNc1cc(C(=O)O)cc(S(N)(=O)=O)c1Oc1ccccc1`: the Potency entry in [1], in assay [2], in assay [4], in [6], in assay [7] and in assay [8] was “inactive” in each case. For the same molecule, the Potency entry in assay [10] is “inactive”. In addition, the outcome in assay [3] and in [5] was inactive. Besides, the Potency in assay [9] was 20 µM (active).

In the case of `NC(=O)c1cnccn1`, the Potency result in assay [1], in assay [2], in assay [4], in assay [6], in [8] and in [11] was “inactive” in each case. For the same molecule, the Potency entry in assay [12], in assay [9] and in [10] was “inactive” throughout. Moreover, the outcome in assay [3] and in assay [5] was inactive.

With `Cn1cnc([N+](=O)[O-])c1Sc1ncnc2nc[nH]c12`, the Potency entry in assay [1], in assay [2], in assay [4], in assay [6], in assay [7] and in assay [11] was “inactive” in each case. Moreover, the Potency entry in assay [12] and in assay [9] was “inactive” in each case. Also, the outcome in [13], in assay [3], in assay [5] and in [14] was inactive. In addition, the Potency in [8] is 35.5 µM (active) and inactive; in assay [10] it was 959 nM (active) and 1.19 µM (active) and 4.17 µM (active).

In the case of `Oc1ccc(C2CNCCc3c2cc(O)c(O)c3Cl)cc1` (stereo unspecified), the Potency entry in [1], in assay [2], in assay [4], in [6], in assay [15] and in assay [8] was “inactive” each time. The Potency result in assay [12], in assay [9] and in assay [10] was “inactive” each time. Further, the outcome in assay [13], in [3], in [5] and in assay [14] was inactive. Further, the max response in [16] is -10.9% (inactive).

On to `c1ccc([C@H]2CN3CCSC3=N2)cc1`, for which the Potency entry in assay [1], in [2], in assay [4], in assay [6], in assay [7] and in assay [8] was “inactive” in each case. Further, the Potency result in assay [12], in assay [9] and in [10] was “inactive” throughout. Also, the call in [3], in [5] and in assay [14] was inactive. Moreover, the Potency in assay [11] was 30.9 µM (active).

As to `CCN(CC)CCCC(C)Nc1ccnc2cc(Cl)ccc12` (stereo unspecified), in assay [1], the activity change, negative = inhibition was 34% [at 8.44 µM] (inactive). Moreover, the Potency entry in assay [2], in [4], in assay [15], in assay [17], in assay [8] and in [10] was “inactive” in each case. Moreover, the result in assay [3] and in assay [5] was inactive. In assay [16], the max response was -9.95% (inactive).

On to `O=C1CCc2cc(OCCCCc3nnnn3C3CCCCC3)ccc2N1`, for which the Potency result in [1], in assay [2], in assay [4], in [6], in assay [7] and in [8] was “inactive” in each case. Besides, the Potency entry in assay [11], in [9] and in assay [10] was “inactive” in each case. The molecule was called inactive in [3], in assay [5] and in assay [14]. Moreover, the Potency in assay [12] was 6.17 µM (active).

As to `Cc1[nH]c(=O)c(C#N)cc1-c1ccc2nccn2c1`, the Potency entry in assay [1], in assay [2], in assay [4], in assay [6], in assay [15] and in assay [7] was “inactive” in each case. Moreover, the Potency entry in [8], in assay [11], in assay [12] and in [10] was “inactive” throughout. In addition, the call in assay [3] and in assay [5] was inactive. The max response in assay [16] is 9.8% (inactive).

On to `NCCCC(N)(C(=O)O)C(F)F` (stereo unspecified), for which the Potency entry in assay [1], in assay [2], in [4], in [6], in assay [7] and in assay [8] was “inactive” each time. For the same molecule, the Potency entry in assay [9] and in [10] was “inactive” throughout. The result in [3], in assay [5] and in assay [14] was inactive.

On to `Cc1[nH]c(=O)c(C#N)cc1-c1ccncc1`, for which the Potency result in assay [1], in assay [2], in [4], in assay [6], in assay [7] and in [8] was “inactive” throughout. Besides, the Potency result in assay [11], in assay [9] and in [10] was “inactive” each time. For the same molecule, the molecule was called inactive in assay [3] and in assay [5]. In assay [12], the Potency was 29.9 µM (active).

As to `C1COC(NC(C2CC2)C2CC2)=N1`, the Potency result in assay [1], in assay [2], in [4], in assay [6], in assay [7] and in assay [8] was “inactive” throughout. The Potency entry in assay [12], in assay [9] and in assay [10] was “inactive” each time. The call in assay [3], in [5] and in [14] was inactive.

As to `Nc1nc2ccc(OC(F)(F)F)cc2s1`, the Potency entry in assay [1], in [2], in [4], in [6], in assay [7] and in assay [8] was “inactive” throughout. The molecule was called inactive in assay [3], in assay [5] and in [14]. The Potency in assay [10] was 23.5 µM (active).

Take `NC(N)=NC(=O)c1nc(Cl)c(N)nc1N`: the Potency entry in [1], in assay [2], in [4], in assay [6], in assay [7] and in assay [8] was “inactive” in each case. For the same molecule, the Potency entry in assay [11] and in assay [12] was “inactive” each time. For the same molecule, the call in assay [3], in [5] and in assay [14] was inactive. The Potency in [9] was 28.2 µM (active).

For `CC(C[N+](C)(C)C)OC(N)=O` (stereo unspecified), the Potency entry in [1], in assay [2], in assay [4], in assay [6], in assay [7] and in assay [8] was “inactive” each time. For the same molecule, the Potency result in assay [11], in assay [12], in assay [9] and in assay [10] was “inactive” each time. The call in [3], in [5] and in assay [14] was inactive.

For the molecule `NCCc1ccc(O)c(O)c1`, the Potency entry in [1], in [2], in assay [4], in [6], in assay [7] and in [8] was “inactive” in each case. Also, the Potency result in [11], in [12] and in assay [9] was “inactive” each time. In addition, the outcome in [13], in [3] and in [5] was inactive. Further, the Potency entry in assay [10] is “inactive and 23.5 µM (active)”.

The values are drawn from PubChem BioAssay (NCATS).
